Holding throughout (assay type): functional
The target of assay [1] is Solute carrier family 2, facilitated glucose transporter member 1 (Homo sapiens) (UniProt P11166). In words: ST_JUDE_LEISH: Cytotoxicity at 2uM final concentration against transgenic Leishmania Mexicana promastigotes LmGLUT1 that are glucose transport deficient and complemented with the human glucose transporter GLUT1. Activity is measured by DNA content using SYBR green in vitro.

In assay [2] the target is Hexose transporter 1 (Plasmodium falciparum) (UniProt O97467). As to the kind of experiment: ST_JUDE_LEISH: Cytotoxicity at 2uM final concentration against transgenic Leishmania Mexicana promastigotes LmPfHT that are glucose transport deficient and complemented with the Plasmodium falciparum hexose transporter. Activity is measured by DNA content using SYBR green in vitro.

Assay [3] deals with Glucose transporter (Leishmania mexicana) (UniProt O61059). As to the kind of experiment: ST_JUDE_LEISH: Cytotoxicity at 2uM final concentration against transgenic Leishmania Mexicana promastigotes LmGT2 that are glucose transport deficient and complemented with the L. Mexicana glucose transporter 2. Activity is measured by DNA content using SYBR green in vitro.

Structures are written as SMILES. “And” between values parts separate entries of the source, which are not always exact repeats. Identical values can stand only once.

Sequence of Solute carrier family 2, facilitated glucose transporter member 1 (Homo sapiens) (P11166 whole entry): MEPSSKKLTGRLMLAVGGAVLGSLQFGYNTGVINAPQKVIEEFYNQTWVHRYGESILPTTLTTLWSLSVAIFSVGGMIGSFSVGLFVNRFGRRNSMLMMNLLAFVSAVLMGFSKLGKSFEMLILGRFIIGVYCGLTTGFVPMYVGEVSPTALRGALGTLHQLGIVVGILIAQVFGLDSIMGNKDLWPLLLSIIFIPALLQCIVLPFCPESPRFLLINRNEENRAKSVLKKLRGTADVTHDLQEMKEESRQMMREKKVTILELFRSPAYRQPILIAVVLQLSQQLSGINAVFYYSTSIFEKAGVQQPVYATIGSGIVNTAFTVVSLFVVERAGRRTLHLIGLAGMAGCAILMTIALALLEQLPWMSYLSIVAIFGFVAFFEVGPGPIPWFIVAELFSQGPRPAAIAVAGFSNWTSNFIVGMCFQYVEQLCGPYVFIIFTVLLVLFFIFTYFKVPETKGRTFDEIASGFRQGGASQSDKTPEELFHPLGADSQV

For `CC(C)c1ccc2[nH]c(C(=O)NC3CCC(N4CCCc5ccc(C#N)cc5C4)CC3)cc2c1` (stereo not drawn), the inhibition in assay [1] came to 3.48%; in assay [2], 0.9%; in assay [3], 1.58%.

With `Cc1cc(N(C)C)nc(Nc2ccc(NC(=O)Nc3ccccc3)cc2)n1`, the inhibition is 2.43% in assay [1], 3.74% in assay [2] and 4.26% in assay [3].

`CCCCCCCN1CCC(CC(=O)Nc2ccnc3ccc(OC)cc23)C(CC)C1` (stereo not drawn): the inhibition is -2.12% in assay [1], -1.03% in assay [2] and -0.31% in assay [3].

For `COc1ccc(CNCc2ccccc2)cc1-c1ccc(S(=O)(=O)NCCN2CCCC2)c(F)c1`, the inhibition in assay [1] is 18.3%; in assay [2] it was 13%; in assay [3] it was 10.7%.

On to `CCCCN1CCN(c2cc(NS(=O)(=O)c3ccc(C(=O)Nc4ccc(C(F)(F)F)cc4)cc3)ccc2OC)CC1`, for which the inhibition in assay [1] is 3.79%; in assay [2], 5.5%; in assay [3] it was 0.69%.

In the case of `CN(c1ccccc1C(=O)Nc1ccccc1Oc1ccccc1)S(=O)(=O)c1ccccc1`, the inhibition in assay [1] was 0.02%; in assay [2], 0.41%; in assay [3], 5.08%.

For `Cc1nc(-c2cccc(C(=O)N(Cc3cncn3Cc3cccc(C(F)(F)F)c3)CC3CC3)c2)cs1`, the values for the inhibition in assay [1], in assay [2] and in assay [3] were 2.11%, 4.67% and 4.26%, respectively.

Regarding `CCCC(=O)c1cnc2c(OCCCc3c[nH]cn3)cccc2c1Nc1c(C)cccc1C`, the inhibition in assay [1] was 2.21%; in assay [2], 1.13%; in assay [3], -1.19%.

For the compound `O=C(Nc1cccc(CN2CCCN(CCc3ccccc3)CC2)c1)c1ccc(Cl)c(Cl)c1`, the results for the inhibition in assay [1], in assay [2] and in assay [3] were 8.79%, 8.5% and -3.05%, respectively.

On to `O=C(/C=C/c1cccc(Cl)c1)Nc1ccc2nc(CN3CCCC3)ccc2c1`, for which the inhibition in assay [1] was determined as 3.42%; in assay [2] it was 5.45%; in assay [3], 3.23%.

On to `O=C(Nc1cccc(-c2cccc(-c3nc4cc(F)ccc4[nH]3)c2)c1)Nc1ccc2c(c1)OCO2`, for which the inhibition in assay [1] is 1.84%; in assay [2], 4.87%; in assay [3] it was -1.13%.

Take `Cc1[nH]c(C)c(-c2ccc(OCCOc3ccc(C(F)(F)F)cn3)cc2)c(=O)c1Br`: the inhibition was -0.58% in assay [1], 1.5% in assay [2] and -1.93% in assay [3].

With `Cc1[nH]c(C)c(-c2ccc(OCCCCSc3ccncc3)cc2)c(=O)c1Br`, the values for the inhibition in assay [1], in assay [2] and in assay [3] were 8.71%, 6.45% and 8.94%, respectively.

For `COc1cc(F)c2ncc(F)c(CCN3C[C@H](CNCc4ccc5c(n4)NC(=O)CS5)[C@H](O)C3)c2c1`, the inhibition in assay [1] is 0.13%; in assay [2], 1.28%; in assay [3], -0.04%.

For the compound `Cn1cnc2c(Nc3ccncc3)nc(-c3ccc(OC(F)(F)F)cc3)nc21`, the inhibition in assay [1] was 2.51%; in assay [2], 1.84%; in assay [3] it was 2.19%.

On to `CCOc1ccc(C(=O)N2CCOC(CCN3CCC4(CCc5ccccc54)CC3)(c3ccc(Cl)c(Cl)c3)C2)cc1` (stereo not drawn), for which the inhibition in assay [1] is 5.41%; in assay [2], 5.56%; in assay [3], 5.12%.

Turning to `COc1cc2nc(N3CCC(CNC(=O)c4cc(Br)c(Br)s4)CC3)nc(N)c2cc1OC`, the figures for the inhibition in assay [1], in assay [2] and in assay [3] were 9.57%, 9.82% and 6.92%, respectively.

Turning to `COc1ccc(-c2nc3cc4ccccc4nc3[nH]2)c(OCC(O)CNC(C)C)c1` (stereo not drawn), the inhibition is -1.53% in assay [1], 1.33% in assay [2] and 1.21% in assay [3].

As for `NC1=NC(c2ccccc2)(c2cccc(O)c2)C(=O)N1CCCc1ccccc1` (stereo not drawn), the inhibition in assay [1] is 10.4% and 2.82%; in assay [2], 10.4% and 1.45%; in assay [3], 6.85% and 0.63%.

Turning to `COC(=O)C(NC(=O)NC1CCN(c2ccnc(Nc3ccc(F)cc3)n2)C1)c1ccccc1` (stereo not drawn), the inhibition in assay [1] was -3.11%; in assay [2], -1.97%; in assay [3], -2.66%.

Consider `O=C1CCCN1CCCNCc1ccc(-c2cccc(-c3nc4cc(F)ccc4[nH]3)c2)cc1`, for which the inhibition in assay [1] was -2.56%; in assay [2], -0.8%; in assay [3] it was -2.7%.

For the compound `COc1ccc(C2CCC(NCCCCNC(=O)c3ccc(NC(=O)c4ccc(Cl)cc4)cc3)CC2)cc1` (stereo not drawn), the values for the inhibition in assay [1], in assay [2] and in assay [3] were 1.37%, 4.07% and 4.39%, respectively.

`N#Cc1ccc2c(c1)CCN(CCC1CCC(NC(=O)Nc3ccnc4ccccc34)CC1)C2` (stereo not drawn): the figures for the inhibition in assay [1], in assay [2] and in assay [3] were 4.82%, 3.39% and 1.75%, respectively.

Consider `CCOc1cc(Cl)c(C(C)NC(=O)c2ccccc2)cc1OCC` (stereo not drawn), for which the results for the inhibition in assay [1], in assay [2] and in assay [3] were 1.69%, 3.65% and 3.01%, respectively.

For the compound `COc1ccc2nccc([C@@H](O)CN3CCC(NCc4cc5cccc(O)c5c(=O)[nH]4)CC3)c2c1`, the values for the inhibition in assay [1], in assay [2] and in assay [3] were 13.7%, 31.5% and 1.42%, respectively.

For the compound `O=C(Cc1cccc(Cl)c1)Nc1ccc(N2CCC(NCc3ccc4ncccc4c3)CC2)cc1`, the inhibition in assay [1] amounted to 12.6%; in assay [2], 13.6%; in assay [3], 8.71%.

In the case of `Cc1ccc(F)cc1S(=O)(=O)NCC(C)c1ccc(NC(=O)Nc2cccc(F)c2)cc1` (stereo not drawn), the inhibition in assay [1] is 0.16%; in assay [2], 1.6%; in assay [3], -0.29%.

For `Cc1cc(Cl)ccc1NC(=O)Nc1ccc2nccc(N3CCN(C)CC3)c2c1`, the inhibition in assay [1] is 3.07%; in assay [2], 6.28%; in assay [3], 5.6%.

Regarding `Nc1ncc(-c2ccsc2)c2ccc(-c3cc(NCc4ccccc4)ncn3)cc12`, the inhibition in assay [1] came out at 10.1%; in assay [2] it was 8.31%; in assay [3], 7.39%.

Take `CN(C)CCCNCc1cn(S(=O)(=O)c2ccccc2Cl)c2ccccc12`: the inhibition in assay [1] is 5.36%; in assay [2] it was 5.25%; in assay [3], 7.6%.

Turning to `COc1ccc(CNC2CCN(C)CC2)cc1-c1ccc(S(=O)(=O)NC2CCC2)c(F)c1`, the inhibition in assay [1] was 0.83%; in assay [2] it was 0.39%; in assay [3] it was 1.91%.

In the case of `NC(=O)c1cccc(C(=O)Nc2cccc(-c3ccc(-c4nc5cc(C(F)(F)F)ccc5[nH]4)cc3)c2)c1`, the inhibition in assay [1] is 0.31%; in assay [2], 4.83%; in assay [3], 2.53%.

Turning to `O=C(/C=C/c1ccc(Cl)c(Cl)c1)NC1CCN(Cc2cccc(O)c2)CC1`, the figures for the inhibition in assay [1], in assay [2] and in assay [3] were 2.92%, 4.2% and -2.96%, respectively.

Regarding `Cc1ccc(-c2nnc(Nc3ccc(OCC(N)=O)cc3)c3ccccc23)cc1S(=O)(=O)NCC1CCCO1` (stereo not drawn), the figures for the inhibition in assay [1], in assay [2] and in assay [3] were 1.11%, 3.81% and 2%, respectively.

As to `CN(C)CCN(Cc1ccccc1-c1ccc(CNCCc2ccccc2)cc1)C(=O)c1ccccc1`, the inhibition in assay [1] worked out at 3.46%; in assay [2] it was 2.83%; in assay [3] it was 3.1%.

Turning to `CC(C)(C)c1ccc(NC(=O)c2ccc(CN3CCCN(Cc4cccc(C#N)c4)CC3)cc2)cc1`, the inhibition was determined as 6.54% in assay [1], 7.31% in assay [2] and 4.99% in assay [3].

A word on the inhibition: it is the drop in the measured response relative to a control, in per cent.

These data come from ChEMBL document CHEMBL3433997, “St. Jude Leishmania screening dataset” (2016).
